Screening results deposited in PubChem BioAssay by several laboratories.
Rows were chosen to be rich in hits. Some 3.3% of all compounds tested hit in one or more screens of this group.
Smad3 FoxH1 inh: inhibitors of human Smad3 transcription factor binding. P84022. TR-FRET Smad3/Dy647-FoxH1 peptide binding, europium anti-His. inhibition, % at 25 µM. 88,000 compounds, 0.29% hits;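 active = compounds that reduce the energy-transfer binding signal between the protein and its labelled peptide by more than half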;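 also: 0% = Smad3 plus labelled peptide maximal FRET and 100% = peptide-only background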
ERb coact inh: ER-beta (human) coactivator binding inhibition; AID 633; 86,000 compounds, 1.3% hits; TR-FRET ER-beta LBD / SRC1-Cy5 peptide binding; receptor agonist-loaded with 1 µM estradiol; Q92731; inhibition, % at 25.6 µM;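 active = compounds whose percent inhibition of the receptor-coactivator binding signal exceeds about 50% in the single-dose screen, limit read from the data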;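 also: 0% = receptor plus peptide wells without compound and 100% = peptide-only wells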
ERa SRC1 pot: enhances coactivator binding to human estrogen receptor alpha. TR-FRET ERalpha-LBD/SRC-Cy5 coactivator binding, 2 h; 100 = basal binding, no effect. 86,000 compounds, 1.3% hits. coactivator binding (% of control), % at 25.6 µM. P03372. AID 639; in the data active = activity above about 200%;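 also: binding measured in presence of low estradiol as agonist stimulus; 0% = peptide alone without receptor and 100% = receptor with peptide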
ERa SRC1 inh: ER-alpha (human) coactivator binding inhibition. TR-FRET ER-alpha LBD / SRC-1 peptide, estradiol-bound. inhibition, % at 25.6 µM. 86,000 compounds, 1.7% hits. AID 629; in the data active = inhibition above about 50%;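 also: 0% = receptor plus peptide control and 100% = peptide only without receptor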
FAK blocker: blocks human focal adhesion kinase activity; biochemical FAK kinase activity assay; 97,000 compounds, 0.84% hits; Q05397; AID 727; inhibition, %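 (tested at 7 µM)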; in the data active = inhibition above about 19%;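 also: 0% = DMSO and 100% = reference compound high control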
Target sequence (Q05397 whole entry, looked up): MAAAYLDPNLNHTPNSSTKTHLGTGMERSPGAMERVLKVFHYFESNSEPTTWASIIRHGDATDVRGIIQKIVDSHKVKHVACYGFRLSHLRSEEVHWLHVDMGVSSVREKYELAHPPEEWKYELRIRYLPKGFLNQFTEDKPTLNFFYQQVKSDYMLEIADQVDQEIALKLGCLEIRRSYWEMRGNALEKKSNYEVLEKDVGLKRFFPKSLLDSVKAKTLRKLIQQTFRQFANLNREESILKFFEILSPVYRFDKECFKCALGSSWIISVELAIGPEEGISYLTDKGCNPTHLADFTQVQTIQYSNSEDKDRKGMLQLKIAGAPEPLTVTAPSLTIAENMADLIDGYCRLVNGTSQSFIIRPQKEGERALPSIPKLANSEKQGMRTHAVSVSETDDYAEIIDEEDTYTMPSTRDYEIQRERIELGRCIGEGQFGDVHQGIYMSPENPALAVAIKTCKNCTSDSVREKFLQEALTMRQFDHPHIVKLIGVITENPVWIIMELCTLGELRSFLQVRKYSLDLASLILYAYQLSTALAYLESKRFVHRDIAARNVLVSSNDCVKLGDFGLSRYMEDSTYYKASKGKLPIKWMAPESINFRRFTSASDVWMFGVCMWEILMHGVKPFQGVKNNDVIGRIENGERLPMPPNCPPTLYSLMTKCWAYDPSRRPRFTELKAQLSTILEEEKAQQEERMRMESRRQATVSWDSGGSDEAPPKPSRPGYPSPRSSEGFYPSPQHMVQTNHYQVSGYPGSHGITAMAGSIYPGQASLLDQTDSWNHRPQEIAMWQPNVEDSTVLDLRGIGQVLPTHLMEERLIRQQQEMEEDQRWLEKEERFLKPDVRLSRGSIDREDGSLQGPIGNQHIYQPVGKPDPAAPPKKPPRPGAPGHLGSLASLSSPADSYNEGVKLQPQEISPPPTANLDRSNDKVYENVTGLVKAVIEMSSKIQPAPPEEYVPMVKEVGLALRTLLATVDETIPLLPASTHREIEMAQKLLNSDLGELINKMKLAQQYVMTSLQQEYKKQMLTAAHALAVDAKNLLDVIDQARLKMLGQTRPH
* hit, by the source's call; · = no result given; [ ] = remark or other dose.

SMILES	Smad3 FoxH1 inh	ERb coact inh	ERa SRC1 pot	ERa SRC1 inh	FAK blocker
Cc1ccc(NC(=O)c2sc3nc4c(c(-c5ccco5)c3c2N)CCC4)cc1	0	43	72	59*	1
CCn1c(C(=O)N2CCCC(C(=O)NCCCc3ccccc3)C2)cc2sccc21 (stereo not given)	2	80*[fluorescence artefact?]	132	-3	-4
Cc1nccn1-c1ncnc2sc3c(c12)CCCC3	5	63*	93	1	10
O=C1[C@H]2[C@@H]3c4ccccc4[C@H]([C@H]2C(=O)N1c1ccc(OCc2ccccc2)cc1)[n+]1ccccc13	0	·	·	·	·
COC(=O)c1ccc(COC(=O)c2ccc(S(=O)(=O)N3CCC(C)CC3)cc2)o1	-6	7	730*	19	1
Nc1nc(N)c(CCCCc2ccccc2)c(N)n1	-11	·	·	·	·
Cc1c(Cl)c(S(N)(=O)=O)cc2c1=NC=NS=2(=O)O	-11	·	·	·	·
Cc1nc2cccc(C(=O)NCc3ccccc3)c2o1	-9	40	76	64*	1
Cc1ccc(OCc2ccc(C(=O)N3CCOCC3)cc2)cc1C	8	-12	59	-25	-1
CCOC(=O)c1sc(=NC(=O)c2ccc(S(=O)(=O)N3CCOCC3)cc2)n(C)c1C	-1	7	166	8	·
Cc1ccc(S(=O)(=O)Nc2cc(=O)[nH]c3c2CCC3)cc1	6	·	·	·	·
CCn1c2ccccc2c2nnc(SCC(N)=O)nc21	5	0	113	1	2
CCOC(=O)CCC(=O)Nc1ccccc1C(N)=O	0	-3	129	53*	5
CCn1c2ccccc2c2cc(NC(=O)CSc3nnc(-c4ccc(OC)cc4)n3N)ccc21	8	16	59	68*	15
COc1ccc(CCNC(=O)COC(=O)c2ccco2)cc1OC	-14	78*[fluorescence artefact?]	113	-7	-7
COC(=O)c1cc(C(=O)Nc2cc(C)ccn2)cc([N+](=O)[O-])c1	·	·	·	·	7
O=C(Cn1cnc2sc(-c3ccccc3)cc2c1=O)NCc1ccco1	-7	46	147	66*[fluorescence artefact?]	15
O=C(O)c1cc(=O)[nH]c(=S)[nH]1	-7	·	·	·	·
Cc1cc(N2CCN(C(=O)c3ccco3)CC2)n2nc(-c3cccc(Cl)c3)cc2n1	-2	57*[fluorescence artefact?]	107	29	·
COc1cc(C2N(c3ccccn3)C(=O)C3CCCN32)cc(OC)c1OC (stereo not given)	11	-5	113	-5	2
CC1=N[C@@](C)(COC(=O)[C@]2(C)N[C@](C)(CO)CO2)COC1=O	-1	·	·	·	·
CC1N(C)c2cccc3cccc(c23)N1C	-4	83*[fluorescence artefact?]	51	51*[fluorescence artefact?]	1
CCN(CC)c1cccc(OC2=NS(=O)(=O)c3ccccc32)c1	-5	25	18	83*[fluorescence artefact?]	4
CCc1c(C)nc(Nc2nc(C)c3cc(OC)ccc3n2)[nH]c1=O	-7	-7	112	-1	3
Cc1ccc2oc(=O)c3cnn(CC(=O)N4CCCc5ccccc54)c3c2c1	-8	-8	265*[fluorescence artefact?]	-8	-6
SMILES	Smad3 FoxH1 inh	ERb coact inh	ERa SRC1 pot	ERa SRC1 inh	FAK blocker
CCOC(=O)CN1CC23C=CC(O2)C(C(=O)Nc2cc(OC)ccc2OC)C3C1=O (stereo not given)	36	69*	41	72*[fluorescence artefact?]	·
c1ccc(C2(Cn3ccc4ccccc43)OCCO2)cc1	2	-6	137	99*[fluorescence artefact?]	-3
Cc1ccc(-c2nn3c(C)nnc3s2)cc1NC(=O)COc1ccc(Cl)cc1	-2	9	325*	7	-8
COc1ccc(CCNC(=O)c2c(-c3ccccc3)noc2C)cc1OC	17	-1	124	5	·
O=S(=O)(N/N=C\c1c(F)cccc1Cl)c1ccc(Cl)cc1	·	·	·	·	-4
COC(=O)c1ccc2c(=O)n(CC3CCCO3)c(SCC(=O)Nc3ccccc3Cl)nc2c1 (stereo not given)	-3	15	81	57*	0
COc1ccc(CNC(=O)C2CC(c3cccc(OC)c3)=NO2)cc1 (stereo not given)	-3	73*[fluorescence artefact?]	108	-6	-6
CCOc1ncccc1C(=O)OCC(=O)Nc1cc(C(=O)OC)ccc1C(=O)OC	-24	19	372*[fluorescence artefact?]	-4	·
O=C(O)c1cc(-c2ccco2)nc2ccc(Br)cc12	4	61*	25	64*	·
CCOC(=O)N1CCC(NC(=O)c2cc(C)c3c(C)nn(-c4ccccc4)c3n2)CC1	32	-10	144	-48	10
Cc1ccc2oc(=O)c3cnn(CC(=O)N4CCN(c5ccccc5)CC4)c3c2c1	-2	-2	106	-5	1
CCOC(=O)C1=C(C)N(CC(C)C)C(=O)/C1=C\c1ccc(OCC(=O)Nc2ccccc2)cc1	·	·	·	·	-6
Cc1ccc(CNC(=O)c2cc3c(=O)n4ccccc4nc3n(Cc3ccco3)c2=N)cc1	4	55*[fluorescence artefact?]	53	82*[fluorescence artefact?]	·
CC(C)(C)C(=O)[C@H]([C@@H](c1ccccc1)N1CCOCC1)N1CCOCC1	-1	·	·	·	·
CCOC(=O)c1sc(NC(=O)CCCCCN2C(=O)c3cccc4cccc(c34)C2=O)nc1C	·	·	·	·	-2
O=C(O)c1ccc([N+](=O)[O-])c(P(=O)(O)O)c1	-2	·	·	·	·
c1ccc2c(CC3NCCN3)cccc2c1	-4	·	·	·	·
COc1ccc2nccc(SCC(=O)O)c2c1	1	·	·	·	·
Cc1cc(N2CCN(C(=O)c3ccco3)CC2)n2nc(C)c(-c3ccc(Cl)cc3)c2n1	-4	55*[fluorescence artefact?]	282*	55*[fluorescence artefact?]	·
COc1cc(C)c(S(=O)(=O)NCc2ccc3c(c2)OCO3)cc1C	9	0	79	66*	1
COc1ccc(OC)c(C2C(C(=O)c3ccco3)=C(O)C(=O)N2CCCN2CCOCC2)c1 (stereo not given)	2	1	92	8	·
Cc1ccc(Cn2c(=S)[nH]c3ccc(N4CCOCC4)cc3c2=O)o1	13	52*[fluorescence artefact?]	67	26	·
CC(C)(C)CC(C)(C)c1ccc(O)c(C[N+](C)(C)[O-])c1	2	·	·	·	·
Cc1ccc(S(=O)(=O)N2CCC(C(=O)Nc3nnc(-c4ccco4)s3)CC2)cc1	12	21	200*[fluorescence artefact?]	25	4
COc1ccc(C(=O)Nc2ccccc2C(=O)N(Cc2ccco2)C(C(N)=O)C(C)C)cc1 (stereo not given)	-10	32	180	57*[fluorescence artefact?]	14
Nc1cccc2cc(S(=O)(=O)Nc3ccc(C(=O)O)cc3)ccc12	10	·	·	·	·
S[C@@H]1CCCN(Cc2ccccc2)C1	56*	·	·	·	·
Clc1ccccc1NN(Cc1ccncc1)c1ccccc1Cl	14	·	·	·	·
